High-throughput results (PubChem BioAssay)
Shown are actives, neighbours in structure and some others; about 2.3% of the full set was active somewhere.
697 NFkB inh = lowers PMA/ionomycin-induced NF-kB signal in 697 B cells. 697 B-cell NF-kB luciferase reporter, 16 h. inhibition, % at 4 µM. 330,000 tested, 0.33% active. AID 435022; in the data active = inhibition above about 35%
Shn3 inh set2 = inhibitors of Schnurri-3 3'UTR reporter in osteoblasts; Clone20 osteoblast Shn3 3'UTR firefly luciferase, 24 h; AID 588674; 360,000 tested, 0.52% active; inhibition, % at 12.5 µM;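 active = mean inhibition of at least 75% with every replicate also reaching 75%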;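 note: 0% = median of neutral control wells and 100% = pilot-screen positive control compound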
Jurkat NFkB inh = lowers PMA/ionomycin-induced NF-kB signal in Jurkat cells. PMA/ionomycin-induced NF-kB luciferase reporter, luminescence. inhibition, % at 4 µM. 330,000 tested, 0.53% active; in the data active = inhibition above about 50%
Gli-Sufu antag = antagonists of Gli-Sufu signaling. 340,000 tested, 0.74% active. Sufu-KO-LIGHT fibroblasts, Gli luciferase reporter luminescence. inhibition, % at 5 µM;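 active = inhibition above about 55%, limit read from the data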;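 note: 0% = DMSO-treated cells and 100% = wells with medium but no cells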
LMP1 NFkB inh = reduces LMP1-driven NF-kappaB luciferase signal; LMP1-induced NF-kappaB luciferase reporter cells, luminescence; inhibition, % at 12.5 µM; 350,000 tested, 0.69% active; AID 504558; in the data active = inhibition above about 41%;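 note: 0% = neutral control wells and 100% = reference inhibitor control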
MITF TRPM1 inh = inhibitors of MITF-driven TRPM1 promoter in melanoma cells; SK-MEL-5 TRPM1 promoter luciferase, 24 h; inhibition, % at 12.5 µM; 330,000 tested, 0.83% active;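 active = mean inhibition across replicates of 60% or more, whatever share of single replicates reaches that level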
Gli-Sufu confirm = Gli-SUFU antagonism confirmation, single concentration; Sufu-KO-LIGHT cells, Gli luciferase reporter, luminescence; shares compounds with Gli-Sufu antag; inhibition, % at 5 µM; 2,500 tested, 40% active;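 active = mean inhibition at 5 µM reaching about 45%, limit read from the data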;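 note: plate controls were DMSO-treated cells for no effect and wells lacking cells for full effect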
Gli cytotox = counter-screen for Gli-SUFU antagonists: cytotoxicity; cytotoxicity, % at 5 µM; shares compounds with Gli-Sufu antag; 2,500 tested, 32% active; AID 651994; Sufu-KO-LIGHT cells cytotoxicity, ATP luminescence;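 active = mean cytotoxicity at 5 µM above about 25%, limit read from the data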;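 note: cells exposed to compound overnight for roughly 16 to 18 hours; plate controls were DMSO wells with cells for no effect and medium without cells for full effect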
Wnt3a cs = inhibits Wnt3a reporter, counter-screen for Gli-SUFU antagonists; shares compounds with Gli-Sufu antag; AID 651995; Wnt-LIGHT cells, Wnt3a-driven luciferase reporter, luminescence; inhibition, % at 6.25 µM; 2,500 tested, 20% active;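 active = mean inhibition above about 25%, limit read from the data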
Starred values were filed as active, the others as inactive; . = not tested or not shown.

SMILES | 697 NFkB inh | Shn3 inh set2 | Jurkat NFkB inh | Gli-Sufu antag | LMP1 NFkB inh | MITF TRPM1 inh | Gli-Sufu confirm | Gli cytotox | Wnt3a cs
CC1(C)CNC(=O)c2sc(NC(=O)c3ccccc3)nc2C1 | -23 | -30 | -30 | -33 | -28 | -95 | . | . | .
CCNC(=O)N1CCC(n2nccc2NC(=O)CCCc2ccccc2)CC1 | -13 | -1 | 14 | -8 | 2 | 9 | . | . | .
CC(C)N(CCCNC(=O)C1CCC(CNS(=O)(=O)c2ccccc2)CC1)Cc1ccccc1 (stereo not drawn) | -1 | 64 | -6 | 60* | -1 | -22 | 28 | 18 | -10
O=C(Nc1ccc2oc(-c3ccccc3F)nc2c1)c1ccc2c(c1)OCCO2 | -62 | -50 | 1 | 54 | 1 | -13 | 12 | 12 | -54
COCCN(Cc1cc2cc(C)cc(C)c2nc1Cl)C(=O)Nc1ccccc1 | -28 | -20 | 47 | -4 | 6 | -12 | . | . | .
COc1ccc(OCC(=O)Nc2ccc3c(c2)nc(CCN2CCN(C)CC2)n3C)cc1 | -10 | 0 | -10 | 51 | 4 | 1 | 16 | 0 | -10
CN1CCN(C(=O)CCNC(=O)Cn2ccc3ccccc3c2=O)CC1 | -3 | 3 | -3 | 99* | -2 | 3 | 10 | 2 | -9
COc1ccc(CCNC(=O)C2CCN(S(=O)(=O)c3cccc4cccnc34)CC2)cc1OC | 5 | -12 | -3 | 52 | 3 | 8 | 23 | 0 | -17
CCOC(=O)c1c(N)n(CCOC(=O)c2cccs2)c2nc3ccccc3nc12 | 15 | 3 | 4 | 25 | 11 | -4 | . | . | .
NCC(=O)Nc1ccc(Cl)cc1C(=O)c1ccc[nH]1 | 29 | -192 | -2 | 52 | 31 | 1 | 33 | 0 | 11
COc1ccccc1OC(C)C(=O)Nc1ccccc1C(=O)NCc1cccnc1 (stereo not drawn) | 5 | 66 | -4 | 56* | -2 | -4 | 20 | 11 | -29
NS(=O)(=O)c1ccc(CCNc2ncnc3sccc23)cc1 | 26 | 72 | 33 | 60* | 17 | 16 | 55* | 31* | 28*
CC[C@H](C)C(N)c1cn(C(CCCN=C(N)N)C(=O)N2CCNCC2)nn1 (stereo partly drawn) | 3 | -3 | -8 | -6 | 7 | 5 | . | . | .
Cc1cc(C)nc(N/N=C2/CCCC/C2=C\c2ccccc2)n1 | -44 | 73 | -9 | 74* | 10 | 21 | 30 | 3 | -4
Cc1ccc(NC(=S)N(CCCN2CCCC2)Cc2cccn2Cc2ccc(Cl)cc2)cc1Cl | -3 | 61 | 1 | 61* | 1 | -3 | 16 | 6 | -25
Cc1ccc(NS(=O)(=O)c2ccc(-c3ccc(=O)[nH]n3)o2)cc1Cl | -3 | -12 | 7 | 54 | -9 | -8 | 9 | -4 | 5
CCN1CCN(C(=O)/C=C/c2ccc(OC)cc2)CC1 | -32 | 0 | -14 | 60* | -3 | 12 | 28 | 27* | -4
COc1ccc(C(=O)N2CCc3c([nH]c4ccccc34)C2C(F)(F)F)cc1 (stereo not drawn) | 0 | 12 | 9 | -2 | 4 | -11 | . | . | .
CCOCCCNc1nc2c(C)cccn2c(=O)c1/C=C1\SC(=S)N(CC(C)C)C1=O | 21 | -3 | 1 | -1 | 14 | -3 | . | . | .
Cc1cc(C)c(S(=O)(=O)N2CCN(C(=O)C3CCCO3)CC2)c(C)c1 (stereo not drawn) | 5 | 11 | -6 | 58* | -3 | . | 12 | 7 | -13
COc1cc(OC)c2c(-c3cccc(-c4ccc(NC(C)=O)cc4)c3)cc(=O)oc2c1 | -23 | -8 | . | 37 | 2 | 20 | . | . | .
CCOC(=O)c1sc(=S)n(-c2ccccc2Cl)c1SC | 4 | 3 | -1 | 51 | 5 | 5 | 9 | -5 | -12
C/C=C/C(=O)Nc1cccc(C2=NOC3(C2)C[C@@H](C(N)=O)N(C(=O)c2cc([N+](=O)[O-])cc([N+](=O)[O-])c2)C3)c1 (stereo partly drawn) | -15 | -4 | -26 | -9 | -3 | 13 | . | . | .
O=C(N/N=C\c1c(O)ccc2ccccc12)c1ccc(Cn2cccn2)o1 | 9 | 89* | 40 | 58* | 25 | 59 | 69* | 26* | 59*
CCOc1cccc(/C=N/NC(=O)c2cccnc2)c1O | -32 | 70 | 6 | 59* | 8 | 30 | 30 | 15 | 33*
SMILES | 697 NFkB inh | Shn3 inh set2 | Jurkat NFkB inh | Gli-Sufu antag | LMP1 NFkB inh | MITF TRPM1 inh | Gli-Sufu confirm | Gli cytotox | Wnt3a cs
CCOCCCNC(=O)c1cn(CC)c2ccc(S(=O)(=O)N3CCOCC3)cc2c1=O | -3 | 1 | -2 | 6 | -4 | -3 | . | . | .
Cn1cc(C(N)=O)c2ccccc21 | 8 | -13 | -5 | -2 | -4 | . | . | . | .
CCCCOC(=O)/C=C/c1ccc(OC(=O)OC)c(OC(=O)OC)c1 | 17 | 96* | 3 | 62* | -15 | -19 | 46* | 11 | 37*
CN(C(=O)CSc1nc(-c2ccccc2)c(-c2ccccc2)o1)C1CCS(=O)(=O)C1 (stereo not drawn) | -48 | 10 | -2 | 1 | 5 | 4 | . | . | .
Cc1ccccc1NS(=O)(=O)c1cc2c3c(c1)CC(=O)N3CCC2 | 7 | -4 | 5 | 4 | -4 | 2 | . | . | .
Cc1cc(C)c[n+](C(C)C(=O)c2ccc(-c3ccccc3)cc2)c1 (stereo not drawn) | 27 | 33 | 34 | 80* | 25 | 51 | 79* | 24 | 0
CCNC(=O)C(=O)NCC(c1cccs1)S(=O)(=O)c1ccc(C)cc1 (stereo not drawn) | -21 | 9 | -3 | 52 | 2 | 1 | 12 | 6 | 0
Fc1cccc(-c2cc3nc4c(c(N5CCOCC5)n3n2)CCCC4)c1 | -63 | -43 | -6 | 12 | -19 | -88 | . | . | .
Cn1c(/N=C/c2ccc3c(c2)OCO3)nc2ccccc21 | -7 | 2 | -13 | 0 | -4 | 0 | . | . | .
CN(C)Cc1c(C(=O)N/N=C/c2ccccc2OCc2c(F)cccc2Cl)nnn1-c1nonc1N | -16 | 9 | 10 | -3 | 4 | 12 | . | . | .
COc1cc(C(=O)NNC(=S)NC(=O)c2ccc(F)cc2)cc(OC)c1OC | 25 | 45 | 10 | 57* | 2 | 2 | 14 | 18 | -19
COc1ccc(-c2cc(C)no2)cc1S(=O)(=O)NCC1CCN(Cc2cc(C)ccc2C)CC1 | 7 | -22 | 10 | 33 | -2 | -24 | . | . | .
O=C(/C=C/c1ccc(OCc2ccccc2)c(OCc2ccccc2)c1)c1cccnc1 | -1 | 89* | 5 | 53 | -10 | 24 | 25 | 15 | -20
CNC(=O)C(=O)Nc1cc2c3c(c1)CCN3C(=O)CC2 | 15 | 12 | -4 | 96* | -9 | -1 | 19 | 5 | 3
